# Data reported in PubChem BioAssay (EPA / NIEHS).
# Results filed as inconclusive are left out. Active and inactive are the calls of the source. How the source made its calls: active means hit-call score of the fitted dose curve at least 0.9, where 1 is the maximum; inconclusive means response in the unintended direction; inactive means score below 0.9.
# Tests used:
# [1] = target: guinea pig Sigma Receptor, Non-selective Binding, SIGMAR1 (gene 100135589) (UniProt Q60492); test: NVS_OR_gSIGMA_NonSelective: NovaScreen (NVS) Nuclear Receptor Binding Assay for guinea pig Sigma Receptor, Non-selective Binding (AID 2283367)
# Procedure, shortened: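 gp brain membr., radioligand displacement, 1 h, filtration + scint. counting; DMSO = baseline; 25 uM x2 primary, conc.-response confirm.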
# [2] = target: human Adenosine Transporter (Adot), SLC29A1 (gene 2030) (UniProt Q99808); test: NVS_TR_hAdoT: NovaScreen (NVS) Transporter Assay for human Adenosine Transporter (Adot) (AID 2283368)
# Procedure, shortened: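 U937-derived membranes, cell-free radioligand binding, filter scintillation 1 h after dosing. 25 uM duplicate screen; hits (e.g. 30% inhibition) run in concentration-response up to 50 uM; loss of signal versus DMSO.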
# [3] = target: human Serotonin Transporter (SERT), SLC6A4 (gene 6532) (UniProt P31645); test: NVS_TR_hSERT: NovaScreen (NVS) Transporter Assay for human Serotonin Transporter (SERT) (AID 2283372)
# Procedure, shortened: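 Radioligand binding to native SERT in human platelet membranes, read by filter-based scintillation counting 1 h after dosing. Primary screen in duplicate at 25 uM; actives followed up in concentration series; loss of signal versus DMSO baseline.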
# [4] = target: Glucocorticoid receptor (Homo sapiens) (UniProt P04150); test: NVS_NR_hGR: NovaScreen (NVS) Nuclear Receptor Binding Assay for human Glucocorticoid Receptor (GR) (AID 2283363);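 on AC50: activity is loss of specific radioligand binding signal relative to DMSO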
# Procedure, shortened: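 Competitive displacement of a labelled ligand was measured on cell-free receptor preparations after 16 h exposure. Initial testing used 25 uM in duplicate with plate controls; confirmed actives went into concentration series.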
# PGR (gene 5241) = PGR (gene 5241) (UniProt P06401); test: NVS_NR_hPR: NovaScreen (NVS) Nuclear Receptor Binding Assay for human Progestron Receptor (PR) (AID 2283360);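 further: active means loss of bound radioligand signal versus DMSO baseline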
# Procedure, shortened: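 T47D-derived receptor preparation, cell-free, with tritiated or iodinated radioligand displacement measured by scintillation 18 h post-dosing. Single 25 uM duplicate screen, then concentration series; signal loss relative to DMSO.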
# [5] = target: Nuclear receptor subfamily 1 group I member 2 (Homo sapiens) (UniProt O75469); test: NVS_NR_hPXR: NovaScreen (NVS) Nuclear Receptor Binding Assay for human Pregnane X Receptor (PXR) (AID 2283365);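 further: a drop in FRET signal versus DMSO baseline means the compound binds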
# Procedure, shortened: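 Human PXR protein, cell-free; compound added, incubated 2 h, TR-FRET read. Signal decrease vs DMSO = binding. Screened 25 uM duplicate, actives re-run as dilution series.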
# [6] = target: Retinoic acid receptor alpha (Homo sapiens) (UniProt P10276); test: NVS_NR_hRARa_Agonist: NovaScreen (NVS) Nuclear Receptor Binding Assay for human Retinoic Acid Alpha Receptor Agonism (RAR) (AID 2283361)
# Procedure, shortened: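 Readout is time-resolved fluorescence resonance energy transfer after a 2 h exposure of cell-free extracted receptor protein. Initial testing used 25 uM in duplicate, with concentration-response follow-up for active chemicals.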
# Sequence of human Adenosine Transporter (Adot), SLC29A1 (gene 2030) (Q99808 whole entry, looked up): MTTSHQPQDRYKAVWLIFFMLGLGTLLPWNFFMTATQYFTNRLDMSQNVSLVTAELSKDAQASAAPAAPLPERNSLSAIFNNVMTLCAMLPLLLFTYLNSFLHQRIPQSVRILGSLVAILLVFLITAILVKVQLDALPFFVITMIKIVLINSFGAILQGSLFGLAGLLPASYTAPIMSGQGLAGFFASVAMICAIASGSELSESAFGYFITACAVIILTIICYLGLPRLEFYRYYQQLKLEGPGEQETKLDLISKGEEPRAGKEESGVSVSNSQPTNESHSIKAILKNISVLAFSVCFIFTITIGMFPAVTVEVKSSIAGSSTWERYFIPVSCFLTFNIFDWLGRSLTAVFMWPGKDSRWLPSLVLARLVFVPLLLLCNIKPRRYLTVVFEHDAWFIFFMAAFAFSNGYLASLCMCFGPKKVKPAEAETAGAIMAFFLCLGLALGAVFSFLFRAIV
# Sequence of guinea pig Sigma Receptor, Non-selective Binding, SIGMAR1 (gene 100135589) (Q60492 whole entry, looked up): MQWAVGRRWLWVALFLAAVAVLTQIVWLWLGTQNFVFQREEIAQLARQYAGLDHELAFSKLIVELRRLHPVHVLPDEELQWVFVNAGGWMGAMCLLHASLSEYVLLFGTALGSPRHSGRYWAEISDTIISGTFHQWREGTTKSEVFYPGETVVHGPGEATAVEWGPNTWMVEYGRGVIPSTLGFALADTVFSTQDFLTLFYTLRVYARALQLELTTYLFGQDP
# Sequence of Glucocorticoid receptor (Homo sapiens) (P04150 whole entry, looked up): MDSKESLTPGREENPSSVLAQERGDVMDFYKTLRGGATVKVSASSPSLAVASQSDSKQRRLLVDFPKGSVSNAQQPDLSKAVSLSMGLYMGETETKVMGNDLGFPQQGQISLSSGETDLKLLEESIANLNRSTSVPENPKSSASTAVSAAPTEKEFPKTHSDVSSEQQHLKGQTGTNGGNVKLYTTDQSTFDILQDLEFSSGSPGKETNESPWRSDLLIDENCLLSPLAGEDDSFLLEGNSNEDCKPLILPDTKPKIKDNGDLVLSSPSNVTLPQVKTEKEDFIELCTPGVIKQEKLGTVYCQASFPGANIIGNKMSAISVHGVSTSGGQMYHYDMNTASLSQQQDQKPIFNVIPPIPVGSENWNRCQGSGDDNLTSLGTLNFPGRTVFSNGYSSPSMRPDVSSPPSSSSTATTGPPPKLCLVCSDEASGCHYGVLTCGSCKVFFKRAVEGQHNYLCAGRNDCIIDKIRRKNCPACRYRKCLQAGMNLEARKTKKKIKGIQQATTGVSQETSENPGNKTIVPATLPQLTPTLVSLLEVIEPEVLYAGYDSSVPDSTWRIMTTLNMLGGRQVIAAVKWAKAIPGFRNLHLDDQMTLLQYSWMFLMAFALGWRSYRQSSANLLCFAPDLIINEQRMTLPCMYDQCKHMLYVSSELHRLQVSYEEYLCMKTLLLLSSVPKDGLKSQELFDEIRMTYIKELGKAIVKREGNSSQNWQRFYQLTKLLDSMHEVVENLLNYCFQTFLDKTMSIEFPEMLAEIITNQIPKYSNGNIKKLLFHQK
# Sequence of Retinoic acid receptor alpha (Homo sapiens) (P10276 whole entry, looked up): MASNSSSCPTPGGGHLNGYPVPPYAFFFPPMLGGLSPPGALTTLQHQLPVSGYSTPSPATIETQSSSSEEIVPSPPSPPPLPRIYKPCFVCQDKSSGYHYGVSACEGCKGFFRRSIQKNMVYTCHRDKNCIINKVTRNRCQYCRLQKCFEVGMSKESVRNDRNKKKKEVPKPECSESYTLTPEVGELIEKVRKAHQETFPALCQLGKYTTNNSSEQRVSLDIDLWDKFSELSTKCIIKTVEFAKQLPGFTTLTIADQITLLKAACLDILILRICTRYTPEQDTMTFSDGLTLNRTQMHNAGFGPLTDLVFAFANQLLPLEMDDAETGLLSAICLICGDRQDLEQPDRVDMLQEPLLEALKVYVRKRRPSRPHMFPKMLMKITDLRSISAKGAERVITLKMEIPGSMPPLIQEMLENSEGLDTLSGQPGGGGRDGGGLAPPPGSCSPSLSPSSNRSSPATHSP
# Sequence of PGR (gene 5241) (P06401 whole entry, looked up): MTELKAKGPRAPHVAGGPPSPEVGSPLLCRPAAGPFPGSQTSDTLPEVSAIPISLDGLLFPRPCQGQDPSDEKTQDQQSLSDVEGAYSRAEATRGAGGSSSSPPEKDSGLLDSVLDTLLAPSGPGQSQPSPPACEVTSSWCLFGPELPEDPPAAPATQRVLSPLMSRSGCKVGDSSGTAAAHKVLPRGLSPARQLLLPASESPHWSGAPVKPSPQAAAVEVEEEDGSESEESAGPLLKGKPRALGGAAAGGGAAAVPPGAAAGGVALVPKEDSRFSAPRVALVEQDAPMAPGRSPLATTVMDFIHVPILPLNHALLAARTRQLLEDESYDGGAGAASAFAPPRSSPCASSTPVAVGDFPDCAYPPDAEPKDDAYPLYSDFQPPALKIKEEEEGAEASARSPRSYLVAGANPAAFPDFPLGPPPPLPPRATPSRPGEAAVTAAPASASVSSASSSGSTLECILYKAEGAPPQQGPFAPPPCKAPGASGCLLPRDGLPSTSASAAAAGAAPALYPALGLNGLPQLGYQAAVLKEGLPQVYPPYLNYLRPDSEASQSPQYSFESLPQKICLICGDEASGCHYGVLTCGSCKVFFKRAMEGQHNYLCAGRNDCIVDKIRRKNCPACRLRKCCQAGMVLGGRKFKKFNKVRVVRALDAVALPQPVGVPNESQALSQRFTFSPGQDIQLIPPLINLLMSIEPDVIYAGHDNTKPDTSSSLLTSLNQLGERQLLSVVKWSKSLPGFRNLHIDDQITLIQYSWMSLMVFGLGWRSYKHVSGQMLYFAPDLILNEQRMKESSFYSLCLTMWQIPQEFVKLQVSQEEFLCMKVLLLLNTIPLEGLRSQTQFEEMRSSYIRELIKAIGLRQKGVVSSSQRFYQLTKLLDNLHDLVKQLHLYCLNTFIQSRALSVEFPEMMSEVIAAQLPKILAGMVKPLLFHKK
# Sequence of human Serotonin Transporter (SERT), SLC6A4 (gene 6532) (P31645 whole entry, looked up): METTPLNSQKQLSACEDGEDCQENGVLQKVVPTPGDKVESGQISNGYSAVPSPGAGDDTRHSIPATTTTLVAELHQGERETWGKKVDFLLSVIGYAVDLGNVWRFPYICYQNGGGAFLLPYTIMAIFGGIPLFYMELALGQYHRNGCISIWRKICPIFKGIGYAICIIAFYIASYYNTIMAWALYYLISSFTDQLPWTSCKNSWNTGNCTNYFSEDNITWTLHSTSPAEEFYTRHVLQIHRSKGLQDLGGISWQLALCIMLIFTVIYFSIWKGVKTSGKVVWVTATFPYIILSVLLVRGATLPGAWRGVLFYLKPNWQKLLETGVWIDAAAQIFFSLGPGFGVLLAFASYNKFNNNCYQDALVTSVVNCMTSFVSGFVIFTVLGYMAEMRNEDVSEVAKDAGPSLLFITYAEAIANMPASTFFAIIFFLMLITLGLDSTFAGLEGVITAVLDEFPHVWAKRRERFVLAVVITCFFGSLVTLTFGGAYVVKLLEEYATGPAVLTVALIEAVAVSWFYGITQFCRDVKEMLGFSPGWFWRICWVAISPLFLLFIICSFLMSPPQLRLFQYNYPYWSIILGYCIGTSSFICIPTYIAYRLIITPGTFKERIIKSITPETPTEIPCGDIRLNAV
# Sequence of Nuclear receptor subfamily 1 group I member 2 (Homo sapiens) (O75469 whole entry, looked up): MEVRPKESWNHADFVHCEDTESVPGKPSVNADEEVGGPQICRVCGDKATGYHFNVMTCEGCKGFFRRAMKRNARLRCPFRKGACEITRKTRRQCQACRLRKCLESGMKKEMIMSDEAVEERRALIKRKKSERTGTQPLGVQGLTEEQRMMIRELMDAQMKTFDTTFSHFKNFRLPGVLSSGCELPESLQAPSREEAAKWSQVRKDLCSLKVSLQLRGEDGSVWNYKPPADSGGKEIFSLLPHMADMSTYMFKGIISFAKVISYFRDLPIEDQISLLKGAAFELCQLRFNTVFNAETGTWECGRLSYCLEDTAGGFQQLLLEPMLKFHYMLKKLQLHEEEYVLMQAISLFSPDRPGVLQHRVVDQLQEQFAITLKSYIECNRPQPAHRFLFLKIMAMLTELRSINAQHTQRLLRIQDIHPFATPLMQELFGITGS
compound,measurement,setting,value
O=C1c2ccccc2C(=O)N1CCc1noc(-c2ccc(CN3CCCCCC3)s2)n1,AC50,[1],6.76 µM (active)
same,AC50,[2],21.1 µM (active)
same,outcome,[3],inactive
CCOC(=O)O[C@H](C)OC(=O)c1ccc2c(c1)cc(C(=O)NC1CCN(C(C)C)CC1)n2Cc1cc(-c2ccc(Cl)s2)on1,AC50,[4],4.59 µM (active)
same,AC50,[1],0.226 µM (active)
same,outcome,[3],inactive
CN1C(=O)N(c2ccccc2Br)Cc2cnc(Nc3ccc4c(c3)OCC(CO)O4)nc21 (stereo not drawn),outcome,[4],inactive
CCCCCCCCN(C)CCCCCCCC,outcome,PGR (gene 5241),inactive
same,AC50,[1],0.212 µM (active)
c1ccc(C[n+]2cccc3ccccc32)cc1,AC50,[1],8.14 µM (active)
O=C(Nc1ccc(Cl)cc1)Nc1ccc(Cl)c(Cl)c1,outcome,[3],inactive
CCCCCCCCCCCC[N+](C)(C)C,AC50,[1],0.123 µM (active)
same,outcome,[2],inactive
Cc1ccc2oc(CN(Cc3ccccc3)C(=O)Nc3c(F)cc(F)cc3F)c(-c3ccc(Cl)cc3)c2c1,AC50,[2],1.1 µM (active)
CCCCCCCC[Si](OCC)(OCC)OCC,outcome,[5],inactive
COc1cccc([C@H](O)C2CCN(CCc3ccc(F)cc3)CC2)c1OC,AC50,[1],0.29 µM (active)
Cc1oc2c(NC(=O)c3c(Cl)cccc3Cl)cccc2c1C(C)(C)O,AC50,[2],25 µM (active)
CC1(C)NC(=O)N(c2ccc([N+](=O)[O-])c(C(F)(F)F)c2)C1=O,AC50,PGR (gene 5241),15.7 µM (active)
same,outcome,[5],inactive
CN(C)C(=O)C1(N2CCCCC2)CCN(CC[C@@]2(c3ccc(Cl)c(Cl)c3)CN(C(=O)c3ccccc3)CCO2)CC1,outcome,PGR (gene 5241),inactive
same,AC50,[4],3.41 µM (active)
same,AC50,[1],6 µM (active)
same,AC50,[3],36 µM (active)
O=C(O)c1ccccc1-n1cc(C(=O)O)c(=O)c2cc(Nc3c(F)cc(F)cc3Cl)c(Cl)cc21,AC50,[4],25 µM (active)
Oc1ccc2ccccc2c1,outcome,[4],inactive
CCN(CC)C(=O)c1cc(S(=O)(=O)Cc2ccccc2)c(N2CCC(c3ccccc3)CC2)cc1N(CC)CCN(C)C,outcome,[6],inactive
same,AC50,[4],14.2 µM (active)
same,AC50,[5],15.4 µM (active)
same,AC50,[1],6.21 µM (active)
Clc1ccccc1C(c1ccccc1)(c1ccccc1)n1ccnc1,AC50,[4],0.7 µM (active)
same,outcome,[5],inactive
O=C(OCCCCCCOC(=O)c1ccccc1)c1ccccc1,outcome,[6],inactive
COc1cc(C(=O)NC2CCN(C)CC2)ccc1Nc1ncc2c(n1)N(C1CCCC1)CC(F)(F)C(=O)N2C,AC50,[4],9.44 µM (active)
same,AC50,[1],9.05 µM (active)
same,AC50,[2],1.27 µM (active)
Oc1ccccc1,outcome,[5],inactive
c1ccc2ccccc2c1,outcome,[6],inactive
NC(=O)c1nc(-c2cccc(-c3cc(F)ccc3OCC(F)(F)C(F)(F)F)c2)n[nH]1,outcome,[5],inactive
